Potency and affinity values are given separately. Activity calls are given as the source filed them.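 How the source made its calls: active means signal falls, with fitted half-maximal concentration at most twice the top valid dose tested; inconclusive means flat curve with partial signal loss, or poor curve fit; inactive means the rest, including signal rising instead.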
The compounds below were run against DNA repair and recombination protein RAD54-like (Homo sapiens) (UniProt Q92698) (assay: RAD54 Holliday junction migration blockers – biochemical, fluorescence, cherry-picked samples, dose series, confirmation (AID 651657)). Settings: RAD54 branch migration, FAM/BHQ fluorescence, 60 min; series mostly up to 50 µM.
Sequence of DNA repair and recombination protein RAD54-like (Homo sapiens) (Q92698 whole entry, looked up): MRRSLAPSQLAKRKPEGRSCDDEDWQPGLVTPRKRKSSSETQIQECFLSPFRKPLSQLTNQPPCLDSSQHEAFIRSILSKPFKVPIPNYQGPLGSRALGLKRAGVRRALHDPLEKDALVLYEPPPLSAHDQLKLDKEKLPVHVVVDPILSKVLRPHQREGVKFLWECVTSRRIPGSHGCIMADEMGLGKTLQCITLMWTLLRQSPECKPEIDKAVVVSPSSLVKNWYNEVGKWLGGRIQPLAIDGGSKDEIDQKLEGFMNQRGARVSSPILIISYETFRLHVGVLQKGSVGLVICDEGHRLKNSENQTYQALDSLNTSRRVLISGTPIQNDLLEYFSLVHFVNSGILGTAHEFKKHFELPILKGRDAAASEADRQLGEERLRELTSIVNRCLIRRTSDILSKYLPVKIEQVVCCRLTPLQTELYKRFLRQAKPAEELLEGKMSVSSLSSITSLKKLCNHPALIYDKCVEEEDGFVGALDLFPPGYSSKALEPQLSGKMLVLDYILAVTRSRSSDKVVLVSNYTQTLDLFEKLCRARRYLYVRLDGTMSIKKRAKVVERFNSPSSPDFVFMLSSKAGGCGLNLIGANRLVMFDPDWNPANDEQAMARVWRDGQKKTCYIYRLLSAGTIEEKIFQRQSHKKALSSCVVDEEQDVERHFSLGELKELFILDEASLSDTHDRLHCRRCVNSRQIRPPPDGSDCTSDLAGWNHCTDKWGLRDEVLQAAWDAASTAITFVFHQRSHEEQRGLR

Q: `Nc1ccnn1C1CCNCC1` was tested. Which outcome did it give?
A: inactive

Q: How did the outcome turn out when `Nc1ccc(CCN2CCCC2)cc1` was run?
A: inactive

Q: How did the outcome turn out when `CCN1CCN(c2ccc(N)c(C)c2)CC1` was run?
A: inactive

Reference: PubChem BioAssay AID651657 (Broad Institute, 2012)
